# Test results published in PubChem BioAssay (EPA / NIEHS).
# Results filed as inconclusive are left out. Active and inactive are the calls of the source. Rule for the calls, unless noted: active = hit-call score of the fitted dose curve at least 0.9, where 1 is the maximum; inactive = score below 0.9.
# Columns and labels:
# [1] = molecular target: Paired box protein Pax-6 (Homo sapiens) (UniProt P26367); test: ATG_Pax6_CIS: Attagene CIS-FACTORIAL HepG2 Assay for human Paired Box 6 (PAX6) (AID 2282956); conditions: HepG2 CIS-FACTORIAL PAX6 reporter transcription, RNA readout; actives raise or lower the signal
# In short: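 Read-out is reporter transcript level, measured by RT-PCR with fluorescent primer extension and capillary electrophoresis after 24 h dosing of transfected HepG2 cells. Activity in either direction fitted relative to DMSO control.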
# [2] = ATG_PXRE_CIS: Attagene CIS-FACTORIAL HepG2 Assay for human Pregnane X Receptor Element (PXRE) (AID 2282957); conditions: HepG2 Attagene CIS-FACTORIAL PXRE reporter, mRNA; actives raise or lower the signal
# In short: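 Using HepG2 transfected with multiple reporter transcription units, endogenous factor-driven transcription was scored as reporter mRNA after 24 h exposure.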
# [3] = ATG_RORE_CIS: Attagene CIS-FACTORIAL HepG2 Assay for human RAR-related Orphan Receptor Element (RORE) (AID 2282959); conditions: HepG2 Attagene cis-factorial RORE reporter, mRNA; actives raise or lower the signal
# In short: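 Transiently transfected HepG2 reporter cells were treated 24 h. Reporter transcripts were detected by RT-PCR and capillary electrophoresis, with bidirectional fitting against DMSO.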
# [4] = ATG_Sox_CIS: Attagene CIS-FACTORIAL HepG2 Assay for human SRY-box transcription factor (SOX) (AID 2282960); conditions: HepG2 Attagene cis-factorial SOX reporter, mRNA; actives raise or lower the signal
# In short: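 Gain- or loss-of-signal endpoint, fitted bidirectionally with DMSO as negative control. Based on reporter mRNA from transfected HepG2 cells harvested 24 h post-treatment and quantified via RT-PCR and capillary electrophoresis.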
# [5] = molecular target: Transcription factor Sp1 (Homo sapiens) (UniProt P08047); test: ATG_Sp1_CIS: Attagene CIS-FACTORIAL HepG2 Assay for human Specificity Protein 1 (Sp1) (AID 2282961); conditions: HepG2 Sp1 cis-reporter transcription, actives raise or lower the signal
# In short: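 Endpoint reflects endogenous Sp1 transcriptional activity, not an exogenous fusion protein: HepG2 cells with transfected cis-regulated reporters, 24 h dosing, RT-PCR/capillary electrophoresis mRNA read-out, DMSO-normalised bidirectional fit.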
# [6] = ATG_SREBP_CIS: Attagene CIS-FACTORIAL HepG2 Assay for human Sterol Regulatory Element Binding (SREBP) (AID 2282962); conditions: HepG2 Attagene cis-factorial SREBP reporter, mRNA; actives raise or lower the signal
# In short: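 Endogenous SREBP activity read as cis-element-driven reporter transcript in transiently transfected HepG2, 24 h post-dosing; quantified via RT-PCR plus capillary electrophoresis of fluorescent fragments. Gain or loss of signal fitted relative to DMSO baseline.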
# [7] = molecular target: Signal transducer and activator of transcription 3 (Homo sapiens) (UniProt P40763); test: ATG_STAT3_CIS: Attagene CIS-FACTORIAL HepG2 Assay for human Signal Transducer and Activator of Transcription 3 (STAT3) (AID 2282963); conditions: HepG2, Attagene cis-factorial STAT3 reporter transcription; actives raise or lower the signal
# In short: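 Readout is reporter transcript quantified by RT-PCR and capillary electrophoresis, with 6-FAM primer extension and HpaI digestion. Total RNA is taken 24 h after dosing transiently transfected HepG2 carrying cis-regulated reporter units. Bidirectional fit against DMSO.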
# [8] = ATG_TA_CIS: Attagene CIS-FACTORIAL HepG2 Assay for human TA Basal Promoter (AID 2282964); conditions: HepG2 Attagene CIS-factorial TA basal promoter reporter; actives raise or lower the signal
# In short: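 Cis-factorial format in HepG2: reporters report endogenous factors, not chimeric Gal4 fusions. After 24 h treatment, reporter transcripts were measured by RT-PCR-capillary electrophoresis fluorescence, analysed bidirectionally versus DMSO.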
# [9] = ATG_TCF_b_cat_CIS: Attagene CIS-FACTORIAL HepG2 Assay for human T-Cell-Factor with beta-catenin (TCF/b-cat) (AID 2282965); conditions: HepG2 TCF/beta-catenin cis-reporter transcription, actives raise or lower the signal
# In short: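 Endogenous transcription factor activity is captured through cis-promoter reporter constructs transiently introduced into human HepG2 liver cells. Induced reporter mRNA is measured after 24 h and fitted bidirectionally relative to DMSO.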
# [10] = ATG_TAL_CIS: Attagene CIS-FACTORIAL HepG2 Assay for human TAL Basal Promoter (AID 2282966); conditions: HepG2 Attagene cis-factorial TAL promoter reporter; actives raise or lower the signal;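 note: background control endpoint measuring basal TAL promoter reporter mRNA not a specific factor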
# In short: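 After 24 hours of chemical exposure, transfected HepG2 cells yielded RNA that was converted to 6-FAM-labelled, HpaI-digested reporter fragments for capillary electrophoresis. Values derive from bidirectional fitting against DMSO controls.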
# [11] = ATG_TGFb_CIS: Attagene CIS-FACTORIAL HepG2 Assay for human Transforming Growth Factor (TGF) (AID 2282967); conditions: HepG2 Attagene CIS TGFb reporter, mRNA transcription; actives raise or lower the signal
# In short: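 Multiplexed cis-reporter HepG2 system, 24 h treatment; mRNA induction read by fluorescence after RT-PCR and CE; DMSO negative control, bidirectional curve fitting.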
# [12] = ATG_VDRE_CIS: Attagene CIS-FACTORIAL HepG2 Assay for human Vitamin D Receptor Element (VDRE) (AID 2282968); conditions: HepG2 VDRE cis-reporter transcription, actives raise or lower the signal
# In short: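 Readout is VDRE-driven reporter mRNA reflecting endogenous factor activity in human HepG2 cells, sampled 24 h post-dose. Quantification used labelled RT-PCR products separated by capillary electrophoresis; bidirectional analysis relative to DMSO.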
# [13] = molecular target: Nuclear receptor subfamily 1 group I member 3 (Homo sapiens) (UniProt Q14994); test: ATG_CAR_TRANS: Attagene TRANS-FACTORIAL HepG2 Assay for human Constitutive Androstane Receptor (CAR) (AID 2282969; active = hit-call score of the fitted dose curve at least 0.9, where 1 is the maximum;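 note: activators raise reporter mRNA above DMSO so AC50 marks induction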); conditions: HepG2 Attagene TRANS-FACTORIAL CAR reporter
# In short: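 Signal is reporter mRNA induction relative to DMSO, measured 24 h after dosing by RT-PCR with fluorescent primer extension and capillary electrophoresis. Human HepG2 liver cells carried transiently transfected chimeric NR-Gal4/GAL4-UAS reporter constructs.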
# [14] = molecular target: X-box-binding protein 1 (Homo sapiens) (UniProt P17861); test: ATG_Xbp1_CIS: Attagene CIS-FACTORIAL HepG2 Assay for human X-box Binding Protein 1 (XBP1) (AID 2282972); conditions: HepG2 XBP1 cis-element reporter, Attagene multiplex; actives raise or lower the signal
# In short: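 Reporter transcripts were quantified by RT-PCR with fluorescent primer extension and capillary electrophoresis after 24 h chemical exposure. Cells: transiently transfected HepG2 carrying cis-regulated reporter constructs; data fitted bidirectionally relative to DMSO.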
# [15] = ATG_PPRE_CIS: Attagene CIS-FACTORIAL HepG2 Assay for human Peroxisome Proliferator-activated Response Element (PPRE) (AID 2282958); conditions: HepG2 PPRE cis-element reporter, Attagene transcription factor profiling; actives raise or lower the signal
# In short: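 Measured endpoint: PPRE-controlled reporter mRNA, detected by RT-PCR and capillary electrophoresis fluorescence, from transiently transfected HepG2 cells 24 h after dosing. Curves fitted in both directions using DMSO baseline.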
# [16] = ATG_M_19_TRANS: Attagene TRANS-FACTORIAL HepG2 Assay for M19 Transcription Factor (Internal Marker) (AID 2282974; active = hit-call score of the fitted dose curve at least 0.9, where 1 is the maximum); conditions: HepG2 Attagene TRANS-FACTORIAL M19 internal marker reporter
# In short: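 Using RT-PCR and capillary electrophoresis, reporter mRNA from transiently transfected human HepG2 cells was quantified following 24 h exposure; activity was fitted in the positive direction against DMSO.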
# [17] = molecular target: Estrogen receptor (Homo sapiens) (UniProt P03372); test: ATG_ERa_TRANS: Attagene TRANS-FACTORIAL HepG2 Assay for human Estrogen Receptor alpha (ERa) (AID 2282970; active = hit-call score of the fitted dose curve at least 0.9, where 1 is the maximum); conditions: HepG2 Attagene TRANS ERa GAL4 reporter, mRNA
# In short: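 Liver-derived HepG2 cells expressing chimeric nuclear receptor-Gal4 proteins from transient transfection were exposed for 24 hours. Gain of reporter mRNA signal versus DMSO, read by capillary electrophoresis of FAM-labelled PCR products, was recorded.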
# [18] = ATG_GAL4_TRANS: Attagene TRANS-FACTORIAL HepG2 Assay for GAL4 (Internal Marker) (AID 2282976; active = hit-call score of the fitted dose curve at least 0.9, where 1 is the maximum); conditions: HepG2 Attagene TRANS GAL4 internal marker reporter
# In short: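 First, HepG2 cells were transfected with reporter units under GAL4-UAS control. Next, they were treated with chemical for 24 h. Finally, RNA was reverse-transcribed, PCR-amplified, FAM-labelled and resolved by capillary electrophoresis, with induction scored against DMSO.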
# [19] = molecular target: Steroid hormone receptor ERR1 (Homo sapiens) (UniProt P11474); test: ATG_ERRa_TRANS: Attagene TRANS-FACTORIAL HepG2 Assay for human Estrogen-Related Receptor alpha (ERRa) (AID 2282971; active = hit-call score of the fitted dose curve at least 0.9, where 1 is the maximum); conditions: HepG2 Attagene TRANS reporter, ERRa transactivation
# In short: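 Reporter transcript induction was quantified by RT-PCR and capillary electrophoresis of FAM-labelled, HpaI-cut products after 24 h treatment of HepG2 cells carrying transiently transfected GAL4-UAS reporter units and an exogenous ERRa-Gal4 fusion; activity scored as increase over DMSO.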
# Sequence of X-box-binding protein 1 (Homo sapiens) (P17861 whole entry, looked up): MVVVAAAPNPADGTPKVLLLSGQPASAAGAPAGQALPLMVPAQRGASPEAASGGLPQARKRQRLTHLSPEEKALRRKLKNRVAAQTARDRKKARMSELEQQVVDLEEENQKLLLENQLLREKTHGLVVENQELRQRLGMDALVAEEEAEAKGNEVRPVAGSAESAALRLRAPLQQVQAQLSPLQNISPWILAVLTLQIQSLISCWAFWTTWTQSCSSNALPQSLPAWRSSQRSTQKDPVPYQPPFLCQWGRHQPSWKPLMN
# Sequence of Transcription factor Sp1 (Homo sapiens) (P08047 whole entry, looked up, the tested form may be a part): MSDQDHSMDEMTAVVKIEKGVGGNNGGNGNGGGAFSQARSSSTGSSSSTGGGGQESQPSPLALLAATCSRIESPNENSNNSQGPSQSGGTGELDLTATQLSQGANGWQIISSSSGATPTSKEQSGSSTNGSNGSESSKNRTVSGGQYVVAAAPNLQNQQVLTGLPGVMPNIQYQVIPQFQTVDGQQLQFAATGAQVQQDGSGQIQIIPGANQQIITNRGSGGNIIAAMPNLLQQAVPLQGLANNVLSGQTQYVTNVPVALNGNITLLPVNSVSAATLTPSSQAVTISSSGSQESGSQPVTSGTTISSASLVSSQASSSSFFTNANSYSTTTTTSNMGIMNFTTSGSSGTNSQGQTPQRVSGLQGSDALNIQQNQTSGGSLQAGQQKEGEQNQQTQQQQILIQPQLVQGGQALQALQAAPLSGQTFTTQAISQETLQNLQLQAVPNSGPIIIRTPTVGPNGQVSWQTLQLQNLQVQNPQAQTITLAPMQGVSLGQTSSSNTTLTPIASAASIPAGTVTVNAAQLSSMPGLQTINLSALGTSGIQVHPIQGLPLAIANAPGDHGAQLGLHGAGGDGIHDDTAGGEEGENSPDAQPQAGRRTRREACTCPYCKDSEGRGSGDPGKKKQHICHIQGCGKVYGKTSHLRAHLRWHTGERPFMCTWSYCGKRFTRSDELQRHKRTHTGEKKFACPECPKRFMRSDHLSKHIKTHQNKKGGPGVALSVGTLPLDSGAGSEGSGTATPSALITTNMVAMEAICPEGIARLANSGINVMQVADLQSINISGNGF
# Sequence of Paired box protein Pax-6 (Homo sapiens) (P26367 whole entry, looked up): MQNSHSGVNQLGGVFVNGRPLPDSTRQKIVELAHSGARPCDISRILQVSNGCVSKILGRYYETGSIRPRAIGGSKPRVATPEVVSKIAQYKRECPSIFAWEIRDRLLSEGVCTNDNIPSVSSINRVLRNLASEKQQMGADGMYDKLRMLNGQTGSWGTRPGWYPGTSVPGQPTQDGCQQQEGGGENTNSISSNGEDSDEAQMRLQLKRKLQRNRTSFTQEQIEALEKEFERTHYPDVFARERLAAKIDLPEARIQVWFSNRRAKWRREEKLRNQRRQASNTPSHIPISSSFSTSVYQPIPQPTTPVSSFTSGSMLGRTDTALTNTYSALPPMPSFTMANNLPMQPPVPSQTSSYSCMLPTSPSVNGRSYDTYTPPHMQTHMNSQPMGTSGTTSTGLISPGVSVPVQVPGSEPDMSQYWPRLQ
# Sequence of Signal transducer and activator of transcription 3 (Homo sapiens) (P40763 whole entry, looked up): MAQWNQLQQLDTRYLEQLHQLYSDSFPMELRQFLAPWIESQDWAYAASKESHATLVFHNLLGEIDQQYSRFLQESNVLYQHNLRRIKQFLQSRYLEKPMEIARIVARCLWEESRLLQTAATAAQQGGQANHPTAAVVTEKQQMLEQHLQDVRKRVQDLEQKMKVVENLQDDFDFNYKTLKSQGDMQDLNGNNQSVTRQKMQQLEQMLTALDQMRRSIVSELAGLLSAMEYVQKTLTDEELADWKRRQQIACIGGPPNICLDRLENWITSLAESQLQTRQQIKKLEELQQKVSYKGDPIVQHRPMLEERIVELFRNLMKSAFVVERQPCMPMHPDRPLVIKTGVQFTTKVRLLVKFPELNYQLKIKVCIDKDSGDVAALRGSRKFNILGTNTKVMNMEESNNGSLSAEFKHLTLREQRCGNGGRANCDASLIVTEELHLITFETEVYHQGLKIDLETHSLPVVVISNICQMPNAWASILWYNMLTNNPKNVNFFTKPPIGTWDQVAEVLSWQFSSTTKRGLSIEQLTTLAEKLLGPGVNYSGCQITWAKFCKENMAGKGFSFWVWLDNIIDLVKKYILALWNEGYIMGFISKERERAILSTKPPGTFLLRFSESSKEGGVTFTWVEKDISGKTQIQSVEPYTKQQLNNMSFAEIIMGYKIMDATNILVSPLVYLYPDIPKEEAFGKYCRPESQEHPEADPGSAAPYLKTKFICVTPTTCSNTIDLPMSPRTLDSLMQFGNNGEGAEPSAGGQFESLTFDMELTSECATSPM
# Sequence of Nuclear receptor subfamily 1 group I member 3 (Homo sapiens) (Q14994 whole entry, looked up, the tested form may be a part): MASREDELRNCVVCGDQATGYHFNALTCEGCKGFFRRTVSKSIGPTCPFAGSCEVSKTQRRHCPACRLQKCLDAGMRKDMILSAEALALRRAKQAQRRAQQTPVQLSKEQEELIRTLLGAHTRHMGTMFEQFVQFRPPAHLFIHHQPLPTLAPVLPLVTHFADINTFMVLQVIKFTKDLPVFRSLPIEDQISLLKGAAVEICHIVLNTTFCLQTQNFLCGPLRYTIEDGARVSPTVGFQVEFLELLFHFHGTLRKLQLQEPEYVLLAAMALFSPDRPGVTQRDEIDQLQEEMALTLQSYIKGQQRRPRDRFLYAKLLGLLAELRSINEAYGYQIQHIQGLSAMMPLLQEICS
# Sequence of Steroid hormone receptor ERR1 (Homo sapiens) (P11474 whole entry, looked up, the tested form may be a part): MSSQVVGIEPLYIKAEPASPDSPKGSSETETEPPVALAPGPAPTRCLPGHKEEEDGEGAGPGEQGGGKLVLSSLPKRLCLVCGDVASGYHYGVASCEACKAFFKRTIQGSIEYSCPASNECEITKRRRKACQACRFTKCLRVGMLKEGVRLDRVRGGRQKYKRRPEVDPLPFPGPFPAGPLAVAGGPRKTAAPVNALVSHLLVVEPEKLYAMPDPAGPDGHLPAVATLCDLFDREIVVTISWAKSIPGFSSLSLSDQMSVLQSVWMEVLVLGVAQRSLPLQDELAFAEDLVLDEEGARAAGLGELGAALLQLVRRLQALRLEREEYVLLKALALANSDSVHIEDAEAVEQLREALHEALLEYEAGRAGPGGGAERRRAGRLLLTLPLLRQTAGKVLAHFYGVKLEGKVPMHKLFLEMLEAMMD
# Sequence of Estrogen receptor (Homo sapiens) (P03372 whole entry, looked up, the tested form may be a part): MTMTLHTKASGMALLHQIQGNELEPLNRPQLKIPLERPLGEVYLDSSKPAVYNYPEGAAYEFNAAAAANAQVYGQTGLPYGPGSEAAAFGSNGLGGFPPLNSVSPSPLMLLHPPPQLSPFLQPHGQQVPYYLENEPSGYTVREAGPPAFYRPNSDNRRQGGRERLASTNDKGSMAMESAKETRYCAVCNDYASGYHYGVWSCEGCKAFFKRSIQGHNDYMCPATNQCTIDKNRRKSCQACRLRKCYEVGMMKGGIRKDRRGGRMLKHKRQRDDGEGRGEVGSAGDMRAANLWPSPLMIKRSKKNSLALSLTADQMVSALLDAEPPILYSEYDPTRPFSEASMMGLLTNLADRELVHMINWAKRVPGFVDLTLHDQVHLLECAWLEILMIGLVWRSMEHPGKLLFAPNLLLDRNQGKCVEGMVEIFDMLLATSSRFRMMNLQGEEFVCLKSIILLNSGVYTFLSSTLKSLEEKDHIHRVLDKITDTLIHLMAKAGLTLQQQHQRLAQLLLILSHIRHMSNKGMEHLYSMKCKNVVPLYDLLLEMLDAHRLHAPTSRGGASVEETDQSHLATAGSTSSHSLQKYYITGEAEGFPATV
smiles,measurement,setting,value
c1ccc(CN(Cc2ccccc2)Cc2ccccc2)cc1,outcome,[1],inactive
same,AC50,[2],2.51 µM (active)
same,outcome,[3],inactive
same,outcome,[4],inactive
same,AC50,[5],165 µM (active)
same,outcome,[6],inactive
same,outcome,[7],inactive
same,outcome,[8],inactive
same,outcome,[9],inactive
same,outcome,[10],inactive
same,outcome,[11],inactive
same,outcome,[12],inactive
same,outcome,[13],inactive
same,outcome,[14],inactive
CC=Cc1ccc(OC)c(OC)c1,outcome,[1],inactive
same,AC50,[2],19.5 µM (active)
same,outcome,[15],inactive
same,outcome,[4],inactive
same,outcome,[5],inactive
same,outcome,[7],inactive
same,outcome,[8],inactive
same,outcome,[10],inactive
same,outcome,[11],inactive
same,outcome,[12],inactive
same,outcome,[14],inactive
same,outcome,[16],inactive
CCCCCCCCCCCC(=O)OCC(O)CO (centres undefined),outcome,[1],inactive
same,AC50,[2],169 µM (active)
same,outcome,[3],inactive
same,outcome,[4],inactive
same,outcome,[5],inactive
same,AC50,[6],100 µM (active)
same,outcome,[7],inactive
same,outcome,[8],inactive
same,outcome,[9],inactive
same,outcome,[10],inactive
same,outcome,[11],inactive
same,outcome,[12],inactive
same,outcome,[17],inactive
same,outcome,[14],inactive
same,outcome,[18],inactive
CC1(C)C(=O)N(Cl)C(=O)N1Br,outcome,[1],inactive
same,AC50,[2],62.7 µM (active)
same,outcome,[15],inactive
same,outcome,[4],inactive
same,outcome,[5],inactive
same,outcome,[6],inactive
same,outcome,[7],inactive
same,outcome,[8],inactive
same,outcome,[10],inactive
same,outcome,[11],inactive
same,outcome,[13],inactive
same,outcome,[14],inactive
same,outcome,[16],inactive
C=C1CC[C@H](O)C/C1=C/C=C1\CCC[C@]2(C)[C@@H]([C@H](C)/C=C/[C@H](C)C(C)C)CC[C@@H]12,outcome,[1],inactive
same,AC50,[2],3.32 µM (active)
same,outcome,[15],inactive
same,outcome,[4],inactive
same,outcome,[6],inactive
same,outcome,[7],inactive
same,outcome,[8],inactive
same,outcome,[9],inactive
same,outcome,[10],inactive
same,outcome,[11],inactive
same,outcome,[12],inactive
same,outcome,[14],inactive
CCCCCCCCc1ccc(S(=O)(=O)O)cc1,AC50,[1],19.7 µM (active)
same,outcome,[2],inactive
same,outcome,[3],inactive
same,outcome,[4],inactive
same,AC50,[5],186 µM (active)
same,AC50,[6],159 µM (active)
same,outcome,[7],inactive
same,outcome,[8],inactive
same,outcome,[9],inactive
same,outcome,[10],inactive
same,outcome,[11],inactive
same,outcome,[12],inactive
same,outcome,[13],inactive
same,outcome,[14],inactive
same,outcome,[16],inactive
same,outcome,[18],inactive
CCOC(=O)c1ccc(N)cc1,outcome,[1],inactive
same,AC50,[2],27 µM (active)
same,outcome,[3],inactive
same,outcome,[4],inactive
same,outcome,[5],inactive
same,outcome,[6],inactive
same,outcome,[7],inactive
same,outcome,[8],inactive
same,outcome,[10],inactive
same,outcome,[11],inactive
same,outcome,[12],inactive
same,outcome,[14],inactive
same,outcome,[16],inactive
same,outcome,[18],inactive
CC1=CC[C@@]23C[C@@H]1C(C)(C)[C@@H]2CC[C@H]3C,outcome,[1],inactive
same,AC50,[2],5.2 µM (active)
same,outcome,[3],inactive
same,outcome,[4],inactive
same,outcome,[5],inactive
same,outcome,[6],inactive
same,outcome,[7],inactive
same,outcome,[8],inactive
same,outcome,[9],inactive
same,outcome,[10],inactive
same,outcome,[11],inactive
same,outcome,[13],inactive
same,outcome,[14],inactive
CCCCCCCCCCCCCC(=O)OCC(O)CO (centres undefined),outcome,[1],inactive
same,outcome,[2],inactive
same,outcome,[3],inactive
same,outcome,[4],inactive
same,outcome,[5],inactive
same,AC50,[6],67 µM (active)
same,outcome,[7],inactive
same,outcome,[8],inactive
same,outcome,[9],inactive
same,outcome,[10],inactive
same,outcome,[11],inactive
same,outcome,[12],inactive
same,outcome,[19],inactive
same,outcome,[14],inactive
same,outcome,[18],inactive
